Molecules are shown by their SMILES. Among all 310,000 compounds or so, about 17,000 (5.5%) were called active. Another 11% or so got no clear call; they are omitted. The full list was thinned out, with actives kept by preference. Unmarked numbers belong to inactive results. Calls come from the whole dose curve; as a rule, active = well fitted inhibition curve with a large enough effect; inconclusive = small, poorly fitted or top-dose-only effect, or effect the other way; inactive = no such curve, though single readings can be large or run the other way.

From PubChem BioAssay AID2551 (National Center for Advancing Translational Sciences (NCATS), 2010) come the findings set out here.
% is set by controls: 0 for no effect and ±100 for the full control effect; potency is the fitted concentration of half-maximal effect.

Chain of Nuclear receptor ROR-gamma (Mus musculus) (P51450 whole entry, looked up, the tested form may be a part): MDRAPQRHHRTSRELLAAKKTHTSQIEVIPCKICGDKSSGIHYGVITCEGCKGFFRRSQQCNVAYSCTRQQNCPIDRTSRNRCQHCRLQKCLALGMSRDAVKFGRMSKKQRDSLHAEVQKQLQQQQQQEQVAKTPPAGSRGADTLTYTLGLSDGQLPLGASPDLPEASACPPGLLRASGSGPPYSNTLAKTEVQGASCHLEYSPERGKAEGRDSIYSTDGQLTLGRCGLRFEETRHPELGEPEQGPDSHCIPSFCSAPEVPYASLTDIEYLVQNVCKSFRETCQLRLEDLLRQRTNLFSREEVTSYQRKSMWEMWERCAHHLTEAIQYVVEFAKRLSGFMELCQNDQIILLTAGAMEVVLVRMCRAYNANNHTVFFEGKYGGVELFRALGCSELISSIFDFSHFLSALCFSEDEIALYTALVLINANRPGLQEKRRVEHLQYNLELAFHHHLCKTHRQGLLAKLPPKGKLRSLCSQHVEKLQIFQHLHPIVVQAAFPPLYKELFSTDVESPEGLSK

The target in the assay is Nuclear receptor ROR-gamma (Mus musculus) (UniProt P51450). The assay can be described thus: qHTS for inhibitors of ROR gamma transcriptional activity. Note: nearly all actives have a fitted effect of over 60% in size. The following applies: Drosophila S2 Gal4-RORgamma UAS-luciferase reporter, 20 h; series mostly up to 53.6 µM; activity change, negative = inhibition: at the top concentration. In a few lines:
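Compounds are pin-transferred onto Drosophila Schneider cells expressing a copper-inducible Gal4–ROR gamma transactivation domain fusion. After 1 hr, copper sulfate is added to 700 uM final; luciferase is read 20 hr later.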
Background: In qHTS, concentration-response curves come from the screen itself.
As for `O=C(Nc1c2c(nn1-c1cccc(Cl)c1)CS(=O)(=O)C2)c1cccs1`, the “activity change, negative = inhibition” value is -10.5%. The same measure, in the same setting: the value for `CC(NC(=O)Nc1ccccc1)C(c1cccs1)N1CCN(c2ccccc2)CC1` (stereo not drawn) was -10.2%; that for `O=C(Nc1nn(Cc2ccccc2F)cc1Br)c1cccs1` was 40.4%. For `CCCNC(=O)c1c(N)n(-c2ccc(S(N)(=O)=O)cc2)c2nc3ccccc3nc12`, the Potency was 12.6 µM (active). Consider `O=c1[nH][nH]c(=O)c2cc(N3CCCC3)ccc12`, for which the “activity change, negative = inhibition” value is 0.847%. On to `O=C1CSC(c2ccccc2)N1c1nc(-c2ccc(Cl)cc2Cl)cs1` (stereo not drawn), for which the “activity change, negative = inhibition” value was -5.73%. On the same count and under the same terms, next, `CN(C)S(=O)(=O)c1cc(NC(=O)CN2C(=O)NC3(CCCc4ccccc43)C2=O)ccc1Cl` (stereo not drawn): 36.9%; `CCSCc1nc(N)nc(NCCc2ccccc2)n1`: -4.9%. As for `COc1ccc(C(=O)N2CCCC(C(=O)c3ccccc3OC)C2)cc1OC` (stereo not drawn), the “activity change, negative = inhibition” value was 15.3%. `O=C(/C=C\NCC(=O)c1ccccc1)c1ccccc1`: the “activity change, negative = inhibition” value was 2.82%. Regarding `COc1ccc(C(=O)O/N=C(\N)Cc2ccc(Cl)cc2Cl)cc1OC`, the Potency is 15.8 µM (active).

For `CCOc1ccc(C(C(=O)NC2CCCC2)N(C(=O)c2snc(C(N)=O)c2N)C2CCCC2)cc1` (stereo not drawn), the “activity change, negative = inhibition” value is 0.98%.

On to `COC(=O)CN1C(=O)[C@H]2[C@@H](/C=C/c3ccccc3)N3C(=O)CN(CC4CC4)C(=O)[C@@]3(Cc3ccccc3)[C@H]2C1=O`, for which the “activity change, negative = inhibition” value was -10.6%.

Take `O=C(NCCCN1CCOCC1)C1CCCN(S(=O)(=O)N2CCCCC2)C1` (stereo not drawn): the “activity change, negative = inhibition” value is -11%. In the case of `COCCNc1ncnc2c1nc1n2CCCC1`, the “activity change, negative = inhibition” value is -6.66%. On the same count and under the same terms, the value for `COc1ccc(NC(=O)c2sc3nc(C)nc(N4CCN(c5ccccn5)CC4)c3c2C)c(OC)c1` was -30.6%.

With `CCOc1cc(NC(=S)NCc2ccco2)c(OCC)cc1NC(=O)c1ccco1`, the Potency is 1.12 µM (active). For the molecule `Cc1nnc(SCC(=O)NNC(=O)c2ccc(Cl)cc2)n1CC1CCCO1` (stereo not drawn), the “activity change, negative = inhibition” value was 15%.

As to `O=C1N=C(N2CCCC2)S/C1=C\c1cccc(Br)c1`, the “activity change, negative = inhibition” value was 26.8%. Regarding `CCc1ccccc1NC(=O)c1ccc2snnc2c1`, the “activity change, negative = inhibition” value was -1.7%. Regarding `CC1(C)c2[nH]c3ccccc3c2C[C@H]2C(=O)N(N)CC(=O)N21`, the “activity change, negative = inhibition” value was 6.7%. Still for that read-out and setting: next, `CCc1ccc(-c2cc(C)no2)cc1S(=O)(=O)NCCc1ccc(S(N)(=O)=O)cc1`: 25.5%.

Regarding `CC(C)c1ccc(N(C(=O)c2ccco2)C(C(=O)NC2CCCC2)c2cccnc2)cc1` (stereo not drawn), the “activity change, negative = inhibition” value is 17.8%.

Take `O=C(CNC(=O)C1COc2ccccc2O1)N/N=C/c1cc(Br)c(O)c(Br)c1` (stereo not drawn): the “activity change, negative = inhibition” value was 1.65%. As for `CCC1(C)Cc2c(sc3[nH]c(=S)n(Cc4ccccc4)c(=O)c23)CO1` (stereo not drawn), the Potency is 0.708 µM (active).

Regarding `c1ccc(-c2cn3c(n2)CCc2ccc4cccnc4c2-3)cc1`, the Potency was 3.55 µM (active). On to `CC/C(O)=C1\C(=O)CC(C)(C)CC1=NCCc1nc2ccccc2[nH]1`, for which the “activity change, negative = inhibition” value is 0.887%. `COc1ccc(N2CCN(C3CCCCC3NS(=O)(=O)c3ccccc3)CC2)cc1` (stereo not drawn): the “activity change, negative = inhibition” value is -0.458%. Take `Cc1ccc(OCc2n[nH]c(=S)n2-c2ccc(C)cc2)cc1`: the “activity change, negative = inhibition” value was -0.176%. For `COc1ccccc1C(=O)NNC(=O)c1ccc(NC(=O)c2ccccc2)cc1`, the “activity change, negative = inhibition” value is -12.5%. The same measure, in the same setting: next, `CN1CCN(c2ccc(NC(=O)c3ccc4c(c3)[nH]c(=O)n4Cc3ccc(F)cc3)cc2)CC1`: 16.3%. For the molecule `O=C(O)c1ccccc1C(=O)NC1=NN(c2ccccc2)CC1`, the “activity change, negative = inhibition” value was 3.73%. Take `O=C(CCN1CCN(C/C=C/c2ccccc2)CC1)Nc1ccccc1Cl`: the “activity change, negative = inhibition” value was -1.61%. With `COc1ccccc1-c1sc2ccccc2c1-c1ccc(C(C)=O)cc1`, the “activity change, negative = inhibition” value was 11.9%. In the case of `Cc1nn(CC(=O)NCCc2ccccc2)c(=O)c2cc3occc3n12`, the “activity change, negative = inhibition” value is 19.9%. Regarding `CCN(CC)S(=O)(=O)c1ccc(N2CCN(C)CC2)c(NC(=O)Nc2ccccc2F)c1`, the “activity change, negative = inhibition” value was -26.7%. Same read-out and setting: the value for `CCCc1ccc(OCC(O)CN2CCN(C(=O)OCC)CC2)cc1` (stereo not drawn) was 16.4%; that for `Cc1cc(C)c2c(-c3ccc(F)cc3)c(C#N)c(=O)n(C)c2n1` was -20%; that for `CCOc1ccc(OCc2ccc(C(=O)N(C)c3ccccc3)o2)cc1` was 41.7%. Still for that read-out and setting: next, `CCCc1nc(SCC(=O)Nc2ccc(S(=O)(=O)N(C)C)cc2)c2ccccc2n1`: 7.51% [at 10 µM]; `CCn1c(=S)sc2c(=O)n(CC(=O)Nc3ccc(OC)cc3)c(C)nc21`: -10.3%. On to `CCn1c(Cc2ccc(OC)cc2)nnc1SCC(=O)Nc1ccc(N2CCOCC2)cc1`, for which the “activity change, negative = inhibition” value was 26.9%. As for `CC(C)NC(=O)CCCn1c(=S)[nH]c2cc3c(cc2c1=O)OCO3`, the “activity change, negative = inhibition” value is -17.2%. The same measure, in the same setting: the value for `COc1cc(OC)cc(-c2nc(=S)n3ccsc3n2)c1` was -4.05%.

Regarding `CCN(CC)c1ccc(C(=O)NNC(=O)CCc2nc3ccccc3c(=O)[nH]2)cc1`, the “activity change, negative = inhibition” value was 18.7%. Regarding `CC(C)N(C(=O)Cn1cc(S(=O)(=O)CC(=O)N2CCOCC2)c2ccccc21)C(C)C`, the “activity change, negative = inhibition” value is -7.07%. For `CCn1c(/C=C/c2ccc([N+](=O)[O-])o2)nc2ccccc2c1=O`, the Potency was 7.94 µM (active). For the molecule `CSc1cccc(NC(=S)N(Cc2ccccc2)Cc2ccccn2)c1`, the Potency was 6.31 µM (active).

Regarding `O=C1/C(=C/c2ccc3c(c2)OCO3)CCC/C1=C\c1ccc2c(c1)OCO2`, the Potency is 11.2 µM (active). Turning to `Cc1ccc(Cl)c(OCC(=O)N2CCc3ccccc3C2)c1`, the activity change, negative = inhibition was 3.92% [at 1.91 µM]. As for `CCN(CC)CCn1c(/N=C/c2cc(Br)ccc2O)nc2ccccc21`, the Potency is 3.98 µM (active).

As for `Clc1ccc(CN2CCCCCC2)cc1Cl`, the “activity change, negative = inhibition” value was -12.3%. For `Cc1ccc(NC(=O)COc2ccc(/C=N\NC(=O)c3cccnc3)cc2)cc1C`, the “activity change, negative = inhibition” value was 8.19%.
